Screening results deposited in PubChem BioAssay by Broad Institute.
The list is not random: actives were taken first. Their share in the collection is about 3.4%.
Vif imaging = HIV Vif inhibition; inhibition, % at 7.49 µM; HEK293T cells, Vif self-association by quenched fluorescence, imaging, 24 h; 340,000 tested, 0.35% active; in the data active = inhibition above about 50%, passing the limit was not always enough; inconclusive = no clear call, values can overlap the other calls; inactive = below about 31%
esBAF inh = blocks esBAF chromatin remodeling in mouse ES cells; Bmi1-luciferase knock-in reporter, 24 h; 100% = twice the neutral-well signal; reporter increase, % at 12.5 µM; 350,000 tested, 2% active; AID 602393; in the data active = activation above about 40%; inconclusive = no clear call, values can overlap the other calls;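 also: 0% = median of the plate's neutral control wells and 100% = double that signal; a rise in the Bmi1 reporter signal indicates esBAF inhibition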
HSF1 inh = HSF1 inhibition | activity change, negative = inhibition, % at 7.5 µM (by protocol) | 300,000 tested, 0.77% active | NIH3T3-HGL HSE-luciferase, MG132-induced, luminescence 8 h; stronger effect = lower value;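 active = more than half of replicate wells show activity change below -50%, luminescence cut by over half; inconclusive = some wells, but at most half, below -50%; inactive = no replicate well below -50%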;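 also: luciferase reports HSF-1 transcriptional activity via heat shock element; 0% = median of DMSO wells and -100% = zero luminescence signal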
HSF1 activator = increases HSF-1 driven luciferase reporter signal | AID 504408 | activation, % at 9 µM | NIH3T3-HGL HSF-1 luciferase reporter, MG132, 8 h; 100% = twice DMSO control signal | 300,000 tested, 1.7% active;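 active = mean replicate activation of at least 50% with a set share of replicates each reaching 50%; inconclusive = only one of those two conditions met; inactive = mean below 50% and too few replicates reaching it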;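 also: 0% = median of the neutral control wells and 100% = twice that signal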
Numbers without * were called inactive; ? = inconclusive; . = no result given.

SMILES | Vif imaging | esBAF inh | HSF1 inh | HSF1 activator
N#Cc1cc2c(nc1SCc1nc3ccccc3[nH]1)CCC2 | . | . | -47 | -50
Cc1cccc2cc3c(N)c(C(=O)Nc4ccc(N5CCOCC5)cc4)sc3nc12 | -11 | 27 | -1 | 6
CC1(S(=O)(=O)O)CC(=O)c2ccccc2C1=O (stereo unspecified) | 174* | 2 | 1 | -1
C[C@H]1CN([C@@H](C)CO)C(=O)Cc2cc(NC(=O)C3CCCCC3)ccc2O[C@@H]1CN(C)C | . | -4 | . | .
O=C1COc2ccc(OCc3ccc(F)cc3)cc21 | -12 | 22 | 34 | 54*
O=c1oc2ccccc2cc1NCc1ccccc1O | -7 | 63* | 41 | 40
Cc1ccc(S(=O)(=O)N(C)C[C@H]2OCCCC[C@H](C)Oc3ccc(NC(=O)Nc4ccccc4)cc3C(=O)N([C@@H](C)CO)C[C@@H]2C)cc1 | . | -6 | . | .
COn1c(-c2ccc(Cl)cc2)nc2ccc(Cl)cc21 | 4 | 5 | 84 | 111*
COc1cc(NC(=O)COC(=O)c2ccc(C)c(S(=O)(=O)N3CCCCC3)c2)c(C)cc1[N+](=O)[O-] | -8 | -5 | 21 | 64*
CC(C)CNS(=O)(=O)c1ccc(CCC(=O)Nc2ccc3c(c2)OCCO3)cc1 | 8 | 5 | 2 | -9
COc1ccc2cc(-c3[nH]ncc3CN3CCCCO3)ccc2c1 | 15 | 56* | 6 | 16
CC(C)CCNC(=O)c1sc2ccc(S(=O)(=O)N3CCCCC3)cc2c1N | 4 | . | 6 | 12
C[C@H](CO)N1C[C@H](C)[C@@H](CN(C)Cc2ccc3c(c2)OCO3)Oc2ccc(NC(=O)CCC(F)(F)F)cc2CC1=O | . | 2 | . | .
S=c1[nH]nc(-c2ccncc2)n1Cc1ccco1 | 27 | 0 | -69* | -76
COc1ccc(C2c3ccc(O)cc3Oc3ncn(Cc4ccco4)c(=N)c32)cc1 (stereo unspecified) | 1 | -5 | 35 | 75*
N/C(=N\OC(=O)c1ccco1)c1ccccc1 | 2 | ? | 20 | 55*
S=C(c1cn(Cc2ccc(Br)cc2)c2ccccc12)N1CCOCC1 | 5 | -5 | 13 | 54*
C[C@@H](O)C#Cc1ccc([C@H]2[C@H]3CN(C(=O)c4ccncc4)CCCCN3[C@H]2CO)cc1 | . | -3 | . | .
CNC(=O)C[C@H]1CC[C@H]2[C@H](COc3ccc(NC(=O)NC4CCCC4)cc3C(=O)N2C)O1 | . | 4 | . | .
COc1cccc(-c2ccc3n(c2=O)C[C@H]2[C@H](CO)[C@@H](C(=O)N(C)C)[C@@H]3N2Cc2cncnc2)c1 | . | 2 | . | .
O=C(COC(=O)C1CC1)Nc1ccc(Oc2ccccc2)cc1 | 3 | 17 | 3 | 6
O=C(CSc1nnc(Cn2nnc(-c3ccccc3)n2)n1-c1ccccc1)Nc1ccccc1 | -5 | 11 | 7 | 37
CCOC(=O)Nc1cccc2ccccc12 | -5 | 6 | -10 | 17
O=C(CCc1ccccc1)Nc1ccc(NC(=O)c2ccco2)cc1 | 10 | 16 | 1 | 1
COc1ccc2c(c1)CCC/C2=N/OC(=O)c1ccccc1OC | 8 | . | 3 | 16
SMILES | Vif imaging | esBAF inh | HSF1 inh | HSF1 activator
Cc1cccc2cc(C#N)c(SCC(=O)Nc3ccccc3N3CCOCC3)nc12 | 8 | -4 | -13 | -13
CO[C@@H]1CN(C)C(=O)c2ccc(NC(=O)NC(C)C)cc2OC[C@H](C)N(CC2CC2)C[C@@H]1C | . | -3 | . | .
Cc1ccc(CSc2nnc(-c3cccs3)n2C)cc1 | 0 | 25 | 13 | 22
CC(=O)Nc1ccc(NC(=O)c2ccc(Cn3cc(Cl)cn3)cc2)cc1 | -6 | . | . | .
O=C(c1cc(-c2ccc(Cl)cc2)on1)N1CCCCCC1 | -3 | 11 | 25 | 45
N/C(=N\OC(=O)/C=C/c1ccccc1)c1ccncc1 | -8 | 45* | 28 | 47
CC(C)NC(=O)Nc1ccc2c(c1)C(=O)N([C@@H](C)CO)C[C@H](C)[C@@H](CN(C)C(=O)Nc1ccc3c(c1)OCO3)OCCCC[C@@H](C)O2 | . | 2 | . | .
CN1CCN(C(=O)C[C@H]2C[C@H]3c4cc(NC(=O)CC5CC5)ccc4O[C@H]3[C@@H](CO)O2)CC1 | . | -1 | . | .
C/C(=N\Nc1nc(C)cc(-c2ccccc2)n1)c1ccccc1 | -11 | 63* | -6 | -1
Cc1nnc(NC(=O)c2ccc(-c3ccc(Cl)cc3)o2)s1 | -3 | 16 | 7 | 18
O=C(Nc1ccc2nc(-c3cccnc3)[nH]c2c1)c1ccccc1F | 2 | . | -63* | -72
COc1ccc(NC(=O)N(C)C[C@H]2OCCCC[C@H](C)Oc3ccc(NS(=O)(=O)c4ccc(Cl)cc4)cc3C(=O)N([C@@H](C)CO)C[C@@H]2C)cc1 | . | 3 | . | .
CCOC(=O)c1cnc2ccccc2c1Nc1ccc2c(c1)OCCO2 | -15 | . | -61* | -64
C[C@@H]1CCCCO[C@@H](CN(C)S(=O)(=O)c2cn(C)cn2)[C@H](C)CN([C@@H](C)CO)C(=O)c2cc(N(C)C)ccc2O1 | . | -2 | . | .
Cc1cccc(NC(=S)N/C(=N/S(=O)(=O)c2ccccc2)c2ccccc2)c1 | -4 | 78* | 31 | 40
C[C@H](CO)N1C[C@H](C)[C@H](CN(C)Cc2cncnc2)Oc2ncc(-c3ccc(F)cc3)cc2C1=O | . | -1 | . | .
CN1C(=O)C2C=CC1C1C(=O)N(c3ccccc3)C(=O)C21 (stereo unspecified) | -4 | 57* | -2 | -8
Cc1cc(Cl)ccc1OCC(=O)N1CCCCC1 | 1 | 58* | 12 | 15
CN(Cc1ccccc1)c1nc(N)c([N+](=O)[O-])c(NCc2ccccc2)n1 | 2 | . | 54 | 67*
C[C@@H]1CN([C@H](C)CO)C(=O)c2cc(NC(=O)CCCN(C)C)ccc2O[C@H]1CN(C)Cc1ccc(C(F)(F)F)cc1 | . | -3 | . | .
COc1ccccc1N1C(=O)CCC1(C#N)c1ccccc1 (stereo unspecified) | 69* | -5 | -5 | -13
Cc1ccc(N(CC(=O)NCCSCc2ccco2)S(C)(=O)=O)cc1 | -3 | -1 | -54* | -62
CC1SCC(=O)N(CC(=O)Nc2ccc3c(c2)OCO3)C1=O (stereo unspecified) | -11 | -1 | -2 | 11
COc1ccc(OCc2cccc(C(=O)Nn3cc([N+](=O)[O-])cn3)c2)cc1 | -31 | -81 | -54* | -60
COc1cccc(NC(=O)c2ccco2)c1 | 13 | 60* | 14 | 14
CC1(C)Cc2c(sc3nc(C4CCCCC4)n(N)c(=O)c23)CO1 | -1 | . | -3 | -1
O=C(COC(=O)Cc1ccccc1F)Nc1ccc(SC(F)F)cc1 | 2 | . | -3 | -8
